# Records with an inconclusive call do not appear. The source made the active and inactive calls. Calls come from the whole dose curve; as a rule, active = well fitted cell-killing curve with a large enough effect; inconclusive = small, poorly fitted or top-dose-only effect, or effect the other way; inactive = no such curve, though single readings can be large or run the other way.
# Assay: Quantitative High-Throughput drug screen in 47 multiple myeloma cell lines against the NCATS MIPE library collection: EJM_DSMZ cell viability assay (AID 1918926; note: nearly all actives have a fitted effect of over 30% in size)
# Settings: EJM myeloma cell viability, CellTiter-Glo ATP, 48 h; series mostly up to 45.8 µM; viability, % of control: at the top concentration
# Text: PI: Beverly A. Mock Ph.D.
# Laboratory of Cancer Biology and Genetics,
# Center for Cancer Research, National Cancer Institute,
# National Institute of Health, Bethesda, Maryland
# Drug resistance and disease progression are common in multiple myeloma (MM) patients, underscoring the need for new therapeutic combinations. […] We hypothesized that effective combinations would reduce MYC expression and enhance p16 activity. […] These preclinical data identify potentially useful drug combinations for evaluation in drug-resistant MM and reveal potential mechanisms of combined drug sensitivity.
# Described herein is the primary MIPE qHTS used to cherrypick compounds. Validated compounds were then further tested for potential synergistic activiy.
# [1] Peat TJ, Gaikwad SM, Dubois W, Gyabaah-Kessie N, Zhang S, Gorjifard S, Phyo Z, Andres M, Hughitt VK, Simpson RM, Miller MA, Girvin AT, Taylor A, Williams D, D'Antonio N, Zhang Y, Rajagopalan A, Flietner E, Wilson K, Zhang X, Shinn P, Klumpp-Thomas C, McKnight C, Itkin Z, Chen L, Kazandijian D, Zhang J, Michalowski AM, Simmons JK, Keats J, Thomas CJ, Mock BA. Drug combinations identified by high-throughput screening promote cell cycle transition and upregulate Smad pathways in myeloma. Cancer Lett. 2023 Aug 1;568:216284. doi: 10.1016/j.canlet.2023.216284. Epub 2023 Jun 24. PMID: 37356470; PMCID: PMC10408729.
# SEQUENCE No. (e.g., 1, 2, 3, etc.); […] (e.g., Cells, Incubation, Reagent, etc.); VALUE and DESCRIPTION.
# 1; Cells; 5 uL; white, solid bottom 1536-well Greiner assay plate.
# 2; Compounds; 23 nL; Kalypsis pin tool (Wako USA) equipped with a 1536-well pin head to transfer to the assay plates.
# 3; Incubation; 48 hours; 37C incubation.
# 4; Reagent;5uL; CellTiter Glo (Promega).
# 5; Detector; 425V; Luminescence; Viewlux PerkinElmer.
# NOTES (numbers refer to Sequence numbers above)
# 1. The cell-based screening methods employed in this study were like those previously published. Briefly, the corresponding myeloma cell lines were screened in 1,536-well plates with 500 cells, 5-uL per well for inhibition of cell viability (assessed by measuring ATP levels with CellTiterGlo).
# 2. NCATS MIPE 4.0 library of approved and investigational drugs were added using the Kalypsis pin tool. Wells treated with DMSO only for 100% viability and media only wells for 0% viability were used as controls.
# 3. The assay plates were covered and incubated for 48 hours in a 37C, 5% CO2 incubator with controlled humidity.
# 4. After 48 hours, CellTilter-GloTM luminescent substrate mix (Promega) reagent was added to the assay plate and plates we incubated for 5 min at room temperature.
# 5. Signal was measured as median relative luminescence units on a ViewLux (PerkinElmer) multiplate reader.
# [1] Heske CM, Davis MI, Baumgart JT, Wilson K, Gormally MV, Chen L, Zhang X, Ceribelli M, Duveau DY, Guha R, Ferrer M, Arnaldez FI, Ji J, Tran HL, Zhang Y, Mendoza A, Helman LJ, Thomas CJ. Matrix Screen Identifies Synergistic Combination of PARP Inhibitors and Nicotinamide Phosphoribosyltransferase (NAMPT) Inhibitors in Ewing Sarcoma. Clin Cancer Res. 2017 Dec 1;23(23):7301-7311. doi: 10.1158/1078-0432.CCR-17-1121. Epub 2017 Sep 12. PMID: 28899971; PMCID: PMC6636827.
# Potency is the fitted concentration of half-maximal effect.
SMILES,Potency,"viability, % of control"
COc1cc2ncn(-c3cc(OCc4ccccc4C(F)(F)F)c(C(N)=O)s3)c2cc1OC,2.64 µM (active),
CC[C@H]1CN2CCc3cc(OC)c(OC)cc3[C@H]2C[C@@H]1C[C@@H]1NCCc2cc(OC)c(OC)cc21,0.187 µM (active),
C=CC(=O)Nc1cccc(Oc2nc(Nc3ccc(N4CCN(C)CC4)cc3)ncc2Cl)c1,23.5 µM (active),
O=C(CCCCCCC(=O)Nc1ccc([C@H]2O[C@@H](CSc3nc(-c4ccccc4)c(-c4ccccc4)o3)C[C@@H](c3ccc(CO)cc3)O2)cc1)NO,13.2 µM (active),
CC(=O)OCC(=O)[C@@]1(O)[C@H](C)C[C@H]2[C@@H]3C=C(C)C4=Cc5c(cnn5-c5ccccc5)C[C@]4(C)[C@@H]3[C@@H](O)C[C@@]21C,20.9 µM (active),
C[C@@H]1COC(Nc2ccc3ncnc(Nc4ccc(OCc5nccs5)c(Cl)c4)c3c2)=N1,1.05 µM (active),
COC(=O)Nc1ccc(-c2nc(N3CCOCC3)c3cnn(C4CCN(Cc5cccnc5)CC4)c3n2)cc1,1.48 µM (active),
COc1cccc2nc(-c3cccs3)nc(NN3C(=O)C=C(C)C3=O)c12,0.296 µM (active),
Cn1c(CNc2ccc(C(=N)N)cc2)nc2cc(C(=O)N(CCC(=O)O)c3ccccn3)ccc21,0.0006 µM (active),
C=C1C(=CC=C2CCCC3(C)[C@@H]([C@H](C)C=CC=CC(O)(CC)CC)CC[C@@H]23)C[C@@H](O)C[C@@H]1O (stereo not given in full),18.7 µM (active),
COc1cc2c(Oc3ccc(-c4cnc(Nc5ccc(F)cc5)n(C)c4=O)cc3F)ccnc2cc1OCCCN1CCOCC1,18.7 µM (active),
Cc1cnc(Nc2ccc(F)cc2Cl)nc1-c1c[nH]c(C(=O)N[C@H](CO)c2cccc(Cl)c2)c1,23.5 µM (active),
CC(C)(C)c1cc(C(C)(C)C)c(NC(=O)c2c[nH]c3ccccc3c2=O)cc1O,,102% (inactive)
C[C@H]1C[C@@H]2[C@@H]([C@@H](O)C[C@@]3(C)[C@H]2CC[C@]3(O)C(=O)CO)[C@@]2(C)C=CC(=O)C=C12,,86.4% (inactive)
Cn1cc(-c2ccncc2)c(-c2ccc(OCc3ccc4ccccc4n3)cc2)n1,14.8 µM (active),
CCCn1c(=O)c2[nH]c(-c3cnn(Cc4cccc(C(F)(F)F)c4)c3)nc2n(CC)c1=O,14.8 µM (active),
CCCCCN(CCC12CC3CC(CC(C3)C1)C2)C(=O)NCCCc1ccncc1,23.5 µM (active),
CC(=O)OCCN1C(=O)c2c(C)nc3ccc(S(=O)(=O)N4CCOCC4)cc3c2C1=O,,82.8% (inactive)
Cc1[nH]nc2ccc(-c3cncc(OC[C@@H](N)Cc4ccccc4)c3)cc12,1.87 µM (active),
COc1cc2c(NC3CCN(C(C)C)CC3)nc(C3CCCCC3)nc2cc1OCCCN1CCCC1,10.5 µM (active),

SMILES,Potency,"viability, % of control"
COc1ccc(CC2c3cc(OC)c(OC)cc3CC[N+]2(C)CCC(=O)OCCCCCOC(=O)CC[N+]2(C)CCc3cc(OC)c(OC)cc3C2Cc2ccc(OC)c(OC)c2)cc1OC (stereo not given),,94.3% [at 5.15 µM] (inactive)
CCS(=O)(=O)c1cccc(-c2cc(C(=O)NC3CCN(C)CC3)c(C)c3[nH]c4ncc(C)cc4c23)c1,2.64 µM (active),
CN(c1ncccc1CNc1nc(Nc2ccc3c(c2)CC(=O)N3)ncc1C(F)(F)F)S(C)(=O)=O,8.33 µM (active),
CNC(=O)c1nn(C)c2c1C(C)(C)Cc1cnc(Nc3ccc(N4CCN(C)CC4)cc3)nc1-2,2.64 µM (active),
O=C(O)C1(Cc2cccc(Nc3nccs3)n2)CCC(Oc2cccc(Cl)c2F)CC1 (stereo not given),,104% (inactive)
CCCCOc1c(C(=O)c2c(F)cc(C)cc2F)cnc2n[nH]cc12,2.64 µM (active),
CN(C)CCCN=c1c2ccccc2n(C)c2[nH]c(=O)n(C)c(=O)c12,20.9 µM (active),
CN1CC[C@@H](c2c(O)cc(O)c3c(=O)cc(-c4ccccc4Cl)oc23)[C@@H](O)C1,0.0743 µM (active),
COc1cc(=C2C=c3ccccc3=N2)[nH]c1=Cc1[nH]c(C)cc1C,6.62 µM (active),
CCN(CC)CCNC(=O)c1ccc2nc(-c3ccccc3)c(-c3ccc(CN4CCC(n5c(=O)[nH]c6ccccc65)CC4)cc3)nc2c1,18.7 µM (active),
CC(C)c1cnn2c(NCc3ccccc3)cc(N[C@@H](CO)[C@H](O)CO)nc12,0.235 µM (active),
CNC(=O)c1cc(Oc2ccc(NC(=O)Nc3cc(C(C)(C)C)nn3-c3ccc4ncccc4c3)c(F)c2)ccn1,6.62 µM (active),
CC[C@H](CO)Nc1nc(NCc2ccccc2)c2ncn(C(C)C)c2n1,26.4 µM (active),
COc1cc(C(=O)NS(=O)(=O)c2ccccc2C)ccc1Cc1cn(C)c2ccc(NC(=O)OC3CCCC3)cc12,16.6 µM (active),
CC(C)C[C@H](NC(=O)CNC(=O)c1cc(Cl)ccc1Cl)B(O)O,0.148 µM (active),
CC(=O)SC[C@@H](C)C(=O)N1CCC[C@H]1C(=O)N[C@@H](Cc1ccccc1)C(=O)O,,115% (inactive)
NC(=O)c1cccc2cn(-c3ccc([C@@H]4CCCNC4)cc3)nc12,,98.6% (inactive)
Nc1cc(C(F)(F)F)c(-c2cc(N3CCOCC3)nc(N3CCOCC3)n2)cn1,5.9 µM (active),
C=CC(=O)Nc1cc2c(Nc3ccc(F)c(Cl)c3)ncnc2cc1OCCCN1CCOCC1,7.43 µM (active),
O=c1[nH]nc(Sc2ncc([N+](=O)[O-])s2)n1-c1ccc2c(c1)OCCO2,2.96 µM (active),
